According to PubChem BioAssay:
Unmarked numbers belong to inactive results. How the calls were made is not given here.

Molecular target: Lethal factor (Bacillus anthracis) (UniProt P15917)
Experiment: Lethal factor protease inhibitors, Bacillus anthracis, multiplex microsphere cleavage assay, validation set (AID 588461)
Conditions: flow cytometry, at 10 µM, stronger effect = higher value

Sequence of Lethal factor (Bacillus anthracis) (P15917 whole entry, looked up): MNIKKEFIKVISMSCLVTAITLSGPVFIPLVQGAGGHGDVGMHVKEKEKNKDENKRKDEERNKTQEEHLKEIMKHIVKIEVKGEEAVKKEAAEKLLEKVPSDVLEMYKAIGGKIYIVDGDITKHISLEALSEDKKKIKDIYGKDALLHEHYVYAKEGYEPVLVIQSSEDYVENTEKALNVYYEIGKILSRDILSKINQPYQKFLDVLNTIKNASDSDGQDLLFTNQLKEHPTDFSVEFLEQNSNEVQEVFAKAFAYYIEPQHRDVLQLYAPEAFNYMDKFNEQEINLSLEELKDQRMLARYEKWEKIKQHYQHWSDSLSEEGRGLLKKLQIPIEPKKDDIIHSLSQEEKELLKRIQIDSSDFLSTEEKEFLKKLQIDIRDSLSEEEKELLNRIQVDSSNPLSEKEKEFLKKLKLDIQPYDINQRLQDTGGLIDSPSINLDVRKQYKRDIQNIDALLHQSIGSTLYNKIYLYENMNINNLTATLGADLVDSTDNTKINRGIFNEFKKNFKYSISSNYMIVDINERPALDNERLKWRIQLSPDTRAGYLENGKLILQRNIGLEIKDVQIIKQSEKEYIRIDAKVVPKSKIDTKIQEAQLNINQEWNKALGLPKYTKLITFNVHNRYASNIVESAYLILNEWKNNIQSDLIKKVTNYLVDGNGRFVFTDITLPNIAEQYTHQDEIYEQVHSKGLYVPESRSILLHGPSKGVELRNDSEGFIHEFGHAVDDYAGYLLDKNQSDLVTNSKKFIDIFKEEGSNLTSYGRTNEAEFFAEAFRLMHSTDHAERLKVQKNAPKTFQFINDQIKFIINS

SMILES | inhibition
CC(=O)C1=C(NC(=O)c2ccc(C(F)(F)F)cc2)C[C@@H]2[C@H]1C2(C)C | -1%
CC(C)COCC1CC2(CC(C)(c3csc(N)n3)OC2=O)C(=O)O1 (stereo unspecified) | 9.1%
CCN1CCN(C(=O)N[C@@H](C(=O)N[C@@H]2C(=O)N3[C@@H]2SC(C)(C)[C@@H]3C(=O)O)c2ccccc2)C(=O)C1=O | 1.4%
COc1ccc2cc(C(=O)Nc3ccc(S(N)(=O)=O)cc3)sc(=O)c2c1OC | 1.5%
N=C(N)c1ccc(OCCCCCOc2ccc(C(=N)N)cc2)cc1 | -2.7%
COc1ccc(/C=C/C(=O)NC(=S)NN2CCCCC2c2cccnc2)cc1 (stereo unspecified) | -3.5%
